# hcDAF12 agonist – H. contortus DAF-12 nuclear receptor activators, primary screen, cell-based, luminescence, HEK293, lit1-tk-luc reporter; AID 652067, 2013; actives 1.4% (n = 370,000); activation, % at 6.8 µM; HEK293 hcDAF-12 lit1-tk-luc reporter; 0% DMSO, 100% Δ7-dafachronic acid;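 active = activation above the mean of all tested compounds plus 3 SD, cut at about 5.5% in these data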;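 also: 100% = response to 3 µM Δ7-dafachronic acid high control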
# SMARCA2 activ – SMARCA2 (BRM) function activators, primary screen, cell-based, luminescence, high throughput; MG213 cells, MMTV-luciferase reporter, dexamethasone, overnight; activation, % at 9.1 µM; AID 652017, 2013; actives 1% (n = 370,000); in the data active = activation above about 7.8%;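 also: 0% = vehicle wells and 100% = reference activator wells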
# DAX1 inh-1 – DAX1 (NR0B1) inhibitors on StAR promoter, primary screen, cell-based, luminescence, SF-1 (NR5A1), full-length DAX-1; HEK293T StAR-luciferase reporter, SF-1/DAX-1 repression relief; inhibition, % at 6.8 µM; actives 1.1% (n = 370,000); AID 652010, 2013;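 active = inhibition above the mean over all tested compounds plus 3 SD, cut at about 3.6% in these data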;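 also: 0% = DAX-1 cells with DMSO and 100% = cells lacking DAX-1 with DMSO; higher inhibition means more luminescence from relief of DAX-1 repression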
# hgDAF-12 ag – H. glycines DAF-12 receptor agonists, primary screen, cell-based, luminescence, HEK293, GAL4 fusion, UAS-luciferase; actives 1.8% (n = 370,000); activation, % at 6.8 µM; Nuclear hormone receptor DAF-12 (Heterodera glycines), GAL4 fusion; AID 687014, 2013; HEK293 GAL4-hgDAF12 UAS-luciferase reporter, agonist luminescence; normalized to butyrate control;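 active = activation above a cutoff set at the mean of all screened compounds plus 3 SD, cut at about 10% in these data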;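 also: 0% = DMSO wells and 100% = sodium butyrate wells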
# ssDAF-12 act – S. stercoralis DAF-12 nuclear receptor activators, primary screen, cell-based, luminescence, HEK293, GRIP1 co-expression, lit1-tk-luc; AID 652126, 2013; actives 1% (n = 370,000); HEK293 ssDAF-12/GRIP1 lit1-tk-luc reporter; % of 3 µM dafachronic acid response; activation, % at 6.8 µM; Nuclear hormone receptor DAF-12 (Strongyloides stercoralis);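 active = activation above the mean over all tested compounds plus 3 SD, cut at about 0.9% in these data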;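 also: 0% = DMSO-only wells and 100% = 3 µM delta7-dafachronic acid wells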
# DAX1 inh-2 – DAX1 (NR0B1) inhibitors, primary screen, cell-based, HEK293, Gal4-DAX1, luciferase luminescence; Nuclear receptor subfamily 0 group B member 1 (Homo sapiens), P51843; HEK293 Gal4-DAX1 luciferase reporter; inhibition, % at 6.75 µM; actives 0.99% (n = 340,000); AID 504766, 2011;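 active = inhibition above the mean over all tested compounds plus 3 SD, cut at about 4.2% in these data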;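 also: 0% = DAX1-transfected cells with DMSO and 100% = empty-vector control cells with DMSO; inhibition shows as a rise in luminescence from relieved DAX1 repression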
# Target sequence (P51843 207-470 limits assumed): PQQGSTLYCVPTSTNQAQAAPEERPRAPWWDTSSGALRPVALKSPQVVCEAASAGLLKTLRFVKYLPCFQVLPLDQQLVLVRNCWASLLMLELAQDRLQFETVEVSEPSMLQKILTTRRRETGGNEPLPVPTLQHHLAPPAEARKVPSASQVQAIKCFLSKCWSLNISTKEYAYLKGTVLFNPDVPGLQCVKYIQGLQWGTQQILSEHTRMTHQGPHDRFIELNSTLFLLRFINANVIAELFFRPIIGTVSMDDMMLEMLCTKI
# An asterisk follows results filed as active; · = not tested or not shown. Most compounds without a hit are left out; they make up all but 4.8% or so of the library.
SMILES,hcDAF12 agonist,SMARCA2 activ,DAX1 inh-1,hgDAF-12 ag,ssDAF-12 act,DAX1 inh-2
COc1cccc(-c2cc(C(=O)NCC3CCCO3)on2)c1 (centres undefined),4,1,1,11*,0,1
O=C(NC1=NCCS1)c1cccc(F)c1,1,1,0,4,0,·
O=C1CCCCCN1CP(=O)(O)CCc1ccccc1,0,-3,0,0,-1,0
CCCn1c(COc2ccccc2OC)nc2ccccc21,-2,-1,0,-1,-1,-2
Cc1ccc(CNC(=O)Nc2cccc(C)c2)cc1,4,1,0,13*,-1,-1
Nc1c(-c2cccs2)cnn1-c1nc(-c2ccc(Cl)cc2Cl)cs1,1,-5,-1,1,-1,3
c1ccc(Cc2cc(-c3ccccc3)on2)cc1,1,2,0,10,-1,5.5*
N=C(N)SCc1cn2ccccc2n1,2,2,1,1,-1,0
COC(=O)c1ccc(CN2CCCC(CO)(Cc3ccc(F)cc3F)C2)cc1 (centres undefined),-2,-2,0,-1,1.0*,-1
Cc1ccc(C2=NOC(=O)/C2=C\c2ccc(C)o2)cc1,0,2,0,-1,-1,5.8*
COc1ccc(-c2noc(CCC(=O)NCc3cccnc3)n2)cc1,3,-3,-1,-1,-1,-1
CC(OC(=O)/C=C/c1ccc2ccccc2n1)C(=O)N(C)c1ccccc1 (centres undefined),0,4,-1,-1,-1,0
Cc1cc(CN(C)C(=O)c2ccc3nc(Cc4ccccc4F)oc3c2)n[nH]1,-2,-2,-1,0,-1,0
CCCCOc1ccc(CNC(=O)NS(=O)(=O)c2ccc(OCC)cc2)cc1,-1,2,0,2,-1,-1
Cc1ccc(/C=C/C(=O)Nc2ccc(N(C)C)cc2)o1,-1,2,2,5,1.6*,1
O=C(COc1ccc([N+](=O)[O-])cc1Cl)N1CCc2ccccc21,5,5,4.4*,9,1,1
CC(C)(C)c1ccc(-c2nc3cc(N)ccc3o2)cc1,4,-1,1,8,-1,0
CC1(C)CC(=O)C2=C(C1)Nc1cc3c(cc1C2c1ccc2c(c1)OCO2)OCO3 (centres undefined),1,-2,1,6,-1,5.3*
COc1ccc(N2CC(O)=C(c3nc(-c4ccc(Cl)cc4)cs3)C2=N)cc1,1,-5,1,12*,0,0
COc1ccc(Cn2c(=N)c(C(=O)NCC3CCCO3)cc3c(=O)n4ccccc4nc32)cc1 (centres undefined),5.7*,0,-1,7,-1,1
COc1cc(NC(=O)CSc2nnc3c(C)cc4cc(C)cc(C)c4n23)c(C(=O)O)cc1OC,1,-3,0,11*,0,-1
c1cncc(CNc2nc(-c3cccnc3)nc3ccccc23)c1,-1,1,-1,0,-1,0
Cc1ccc(-c2noc(C3CCCN(C(=O)c4ccccc4)C3)n2)o1 (centres undefined),1,0,1,3,-1,0
CC1=C(C(=O)c2ccccc2)C(c2ccc(O)cc2)NC(=S)N1 (centres undefined),0,-4,0,-2,-2,4.4*
O=C(NNS(=O)(=O)c1ccc(Br)cc1)c1ccncc1,0,3,1,2,-1,0
SMILES,hcDAF12 agonist,SMARCA2 activ,DAX1 inh-1,hgDAF-12 ag,ssDAF-12 act,DAX1 inh-2
Cc1cc(NS(=O)(=O)c2ccc(NC(=O)/C=C/c3ccc(Br)cc3)cc2)no1,-1,0,4.5*,0,-1,0
O=C(N/N=C/c1c[nH]c2ccccc12)c1cccc(Cl)c1,5,1,0,6,1.4*,2
C(/CCc1ccccc1)=N\Nc1nc2ccccc2[nH]1,5,7,1,8,1,1
COc1ccc(/C(C)=N/OCC(=O)Nc2nc3ccccc3s2)cc1OC,-3,0,0,-1,-2,0
CN1CCc2c(sc3c2c(=O)n(-c2ccccc2)c2n[nH]c(=S)n32)C1,-2,-3,0,-1,-2,4.7*
O=C(N/N=C/c1ccc2ncccc2c1)c1ccco1,5,3,4.2*,8,1,-2
CCc1c(C2(O)CCCCC2)[nH]c2ccc(C(F)(F)F)cc12,0,0,0,0,0,-2
COc1ccc(-c2nc3ccccc3nc2-c2ccc(OC)cc2)cc1,-2,-2,-1,-1,-2,-2
Cc1ccc(NC(=O)Nc2ncnc3nc[nH]c23)cc1,2,2,2,12*,-1,3
COc1ccc(OC)c(/C=C/C(=O)Nc2ccc(OC)nc2)c1,0,1,-1,1,-2,5.6*
COc1cc(/C=N/N=C2/NC(=O)C(CC(=O)O)S2)ccc1OCc1ccc(Cl)cc1 (centres undefined),5,1,3,12*,-1,3
COc1ccccc1Oc1nc2ccccn2c(=O)c1/C=C(\C#N)C(=O)Nc1c(C)n(C)n(-c2ccccc2)c1=O,2,3,0,0,0,4.8*
Cc1cccc(N=C(NO)c2nonc2N)c1,-1,-2,0,-1,-1,0
CCCCN1C=C(C(=O)OC)C(c2ccccc2Cl)C(C(=O)OC)=C1,1,-1,0,-4,-2,1
Cc1ccc(C2(CCNCc3ccc(N(C)C)cc3)CCOC(C(C)C)C2)cc1 (centres undefined),-1,-2,-1,1,-1,-1
CCN(CC(=O)Nc1ccccc1C(F)(F)F)C(=O)c1oc2ccc(OC)cc2c1C,-1,1,4.2*,5,0,1
NC(=O)CCn1c(C(=O)c2cccc([N+](=O)[O-])c2)c2ccccc2[n+]1[O-],3,1,1,1,1.1*,0
CCCCCC1C(=O)CCC1CC(=O)OC (centres undefined),0,-1,-1,2,-1,4.4*
Cc1cc(NC(=O)C(C)Sc2nc(-c3cccs3)nc3ccccc23)no1 (centres undefined),-2,0,2,1,-1,4.5*
NS(=O)(=O)c1ccc(NC(=O)c2cccc3ccccc23)cc1,0,0,0,1,-2,2

# Source: PubChem (The Scripps Research Institute Molecular Screening Center)
